For some assays here: Results with a measured potency or affinity are listed apart.

What all share (set-up): scale not given: direction of the effect not stated beside the values
Experiment [1] deals with Protein translocase subunit SecA (Escherichia coli (strain K12)) (UniProt P10408). The experiment can be described thus: Assay to Identify E. coli SecA ATPase Inhibitors. The experiment is classed as functional. The conditions noted are these: 30 µM.
Experiment [2] has as its target T1, Ubiquitin-activating enzyme e1, putative (Leishmania donovani (strain BPK282A1)) (UniProt E9BSI1).
T1 sequence (whole entry): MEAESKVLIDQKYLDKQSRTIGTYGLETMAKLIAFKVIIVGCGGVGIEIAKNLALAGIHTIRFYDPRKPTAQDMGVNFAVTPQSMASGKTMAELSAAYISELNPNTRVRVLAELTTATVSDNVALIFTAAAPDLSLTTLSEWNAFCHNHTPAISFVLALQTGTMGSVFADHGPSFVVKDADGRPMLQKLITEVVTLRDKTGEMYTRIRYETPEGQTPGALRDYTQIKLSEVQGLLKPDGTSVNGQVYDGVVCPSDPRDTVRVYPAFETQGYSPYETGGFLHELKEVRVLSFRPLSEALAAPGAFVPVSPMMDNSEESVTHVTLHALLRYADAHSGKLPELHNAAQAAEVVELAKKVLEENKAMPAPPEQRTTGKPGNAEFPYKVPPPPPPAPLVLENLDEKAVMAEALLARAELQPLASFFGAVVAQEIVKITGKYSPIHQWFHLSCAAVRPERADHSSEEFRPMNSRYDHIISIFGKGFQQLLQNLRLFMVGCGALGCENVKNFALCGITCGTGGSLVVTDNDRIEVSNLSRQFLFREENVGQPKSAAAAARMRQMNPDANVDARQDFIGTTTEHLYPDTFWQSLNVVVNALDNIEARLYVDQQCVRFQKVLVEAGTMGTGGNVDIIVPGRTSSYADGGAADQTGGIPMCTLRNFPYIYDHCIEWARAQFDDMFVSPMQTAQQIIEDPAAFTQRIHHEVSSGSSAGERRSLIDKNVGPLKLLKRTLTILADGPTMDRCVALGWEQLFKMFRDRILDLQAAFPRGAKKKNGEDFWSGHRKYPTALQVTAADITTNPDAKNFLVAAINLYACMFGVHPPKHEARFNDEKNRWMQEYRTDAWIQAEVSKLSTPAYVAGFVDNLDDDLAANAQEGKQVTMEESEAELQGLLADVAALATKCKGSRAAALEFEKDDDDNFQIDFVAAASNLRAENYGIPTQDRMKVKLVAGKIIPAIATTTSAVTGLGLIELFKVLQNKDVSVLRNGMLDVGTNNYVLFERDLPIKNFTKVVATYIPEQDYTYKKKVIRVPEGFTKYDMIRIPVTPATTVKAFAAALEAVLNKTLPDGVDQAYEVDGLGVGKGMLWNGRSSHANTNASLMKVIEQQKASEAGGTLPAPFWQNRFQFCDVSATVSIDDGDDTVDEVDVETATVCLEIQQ
Briefly: Leishmania donovani Ubiquitin Activating Enzyme (LdE1). It counts as functional. The note with it: 30 µM.

Experiment [3] deals with Sialic acid-binding Ig-like lectin 9 (Homo sapiens) (UniProt Q9Y336). The experiment can be described thus: Hs-Siglec9 ALPHAscreen SOP 20170721. The conditions noted are these: 10 µM. A general note: Bead proximity is the source of the signal in Alpha formats.
Chain of Sialic acid-binding Ig-like lectin 9 (Homo sapiens) (Q9Y336 whole entry): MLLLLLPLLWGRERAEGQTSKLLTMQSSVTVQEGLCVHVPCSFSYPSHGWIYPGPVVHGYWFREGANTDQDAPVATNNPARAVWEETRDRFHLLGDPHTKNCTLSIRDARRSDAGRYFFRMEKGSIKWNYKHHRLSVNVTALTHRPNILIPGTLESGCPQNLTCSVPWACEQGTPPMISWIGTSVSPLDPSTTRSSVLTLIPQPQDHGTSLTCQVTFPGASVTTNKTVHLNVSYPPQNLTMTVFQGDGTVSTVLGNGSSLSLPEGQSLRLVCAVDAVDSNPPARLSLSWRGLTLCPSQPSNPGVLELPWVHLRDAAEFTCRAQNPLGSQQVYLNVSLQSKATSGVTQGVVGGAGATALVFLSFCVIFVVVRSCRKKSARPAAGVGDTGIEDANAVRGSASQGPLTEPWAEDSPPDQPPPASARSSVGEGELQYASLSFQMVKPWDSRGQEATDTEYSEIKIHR
Another experiment deals with Trypanosoma cruzi. The experiment can be described thus: Trypanosoma cruzi phosphomannomutase and mannose-1-phosphate guanylyltransferase assay. The experiment is classed as functional. The note with it: 10 µM.
In experiment [4] the target is T2, Arginase-2, mitochondrial (Homo sapiens) (UniProt P78540).
T2 sequence (whole entry): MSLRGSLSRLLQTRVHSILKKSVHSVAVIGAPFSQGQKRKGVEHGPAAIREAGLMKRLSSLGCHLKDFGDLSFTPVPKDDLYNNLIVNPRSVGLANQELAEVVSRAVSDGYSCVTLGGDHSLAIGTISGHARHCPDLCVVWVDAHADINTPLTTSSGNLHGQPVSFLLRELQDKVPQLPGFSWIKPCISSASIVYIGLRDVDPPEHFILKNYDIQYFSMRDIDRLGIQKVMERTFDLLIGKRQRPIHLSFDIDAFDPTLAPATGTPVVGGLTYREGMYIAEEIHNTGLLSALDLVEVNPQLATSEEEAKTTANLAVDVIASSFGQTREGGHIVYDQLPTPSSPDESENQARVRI
Briefly: in vitro enzyme assay to detect the production of urea directly proportional to the activity of Arginase II. Further: in the data most compounds retested in dose-response had high values. The experiment is classed as functional. The conditions noted are these: 33.3 µM.

For experiment [5], the target named is T3, Proteasome subunit beta (Trypanosoma cruzi) (UniProt O96673).
T3 sequence (whole entry): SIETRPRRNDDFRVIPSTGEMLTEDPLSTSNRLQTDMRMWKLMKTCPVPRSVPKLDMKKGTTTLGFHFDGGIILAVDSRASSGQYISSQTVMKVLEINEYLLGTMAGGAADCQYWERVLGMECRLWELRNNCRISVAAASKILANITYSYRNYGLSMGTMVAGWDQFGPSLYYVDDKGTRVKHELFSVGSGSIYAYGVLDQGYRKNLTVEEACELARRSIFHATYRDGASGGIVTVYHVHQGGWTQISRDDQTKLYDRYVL
The experiment can be described thus: Trypanosoma cruzi proteasome chymotrypsin-like activity (TcProtChymo) assay. Further: in the data most compounds retested in dose-response had high values. The experiment is classed as functional. The conditions noted are these: 9.37 µM.

The species entered for the next experiment is Homo sapiens. The experiment can be described thus: To identify inhibition of the IFN signalling (Jak-Stat) pathway via expression of an eGFP reporter gene under the control of an IFN-stimulated response element (ISRE) containing MxA promoter. The experiment is classed as functional. The conditions noted are these: 30 µM.
Experiment [6] deals with T4, Tyrosyl-tRNA synthetase, putative (Trypanosoma cruzi (strain CL Brener)) (UniProt Q4DSP6).
T4 sequence (whole entry): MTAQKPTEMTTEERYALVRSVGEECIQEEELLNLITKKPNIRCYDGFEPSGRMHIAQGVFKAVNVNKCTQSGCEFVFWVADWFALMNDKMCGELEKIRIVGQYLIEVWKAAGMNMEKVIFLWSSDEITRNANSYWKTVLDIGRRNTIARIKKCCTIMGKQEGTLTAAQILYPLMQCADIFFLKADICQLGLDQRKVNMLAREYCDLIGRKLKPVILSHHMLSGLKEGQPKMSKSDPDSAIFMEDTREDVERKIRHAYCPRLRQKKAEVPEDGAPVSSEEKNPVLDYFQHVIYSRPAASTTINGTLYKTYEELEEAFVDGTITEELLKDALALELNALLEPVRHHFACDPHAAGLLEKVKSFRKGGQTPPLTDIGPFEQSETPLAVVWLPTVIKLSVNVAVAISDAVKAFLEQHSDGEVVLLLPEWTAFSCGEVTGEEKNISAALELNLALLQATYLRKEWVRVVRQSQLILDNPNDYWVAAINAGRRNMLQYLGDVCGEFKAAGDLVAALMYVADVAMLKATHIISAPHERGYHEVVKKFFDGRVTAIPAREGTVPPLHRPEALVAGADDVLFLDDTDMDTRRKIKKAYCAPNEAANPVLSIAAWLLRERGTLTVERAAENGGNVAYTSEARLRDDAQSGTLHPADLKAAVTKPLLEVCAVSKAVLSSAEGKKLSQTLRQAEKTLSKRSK
Briefly: Trypanosoma cruzi tyrosyl tRNA synthetase (TcYRS) _High Tyrosine SOP. Further: in the data most compounds retested in dose-response had high values. The experiment is classed as functional. The note with it: 30 µM.

Experiment [7] has as its target T4, Tyrosyl-tRNA synthetase, putative (Trypanosoma cruzi (strain CL Brener)). Briefly: Trypanosoma cruzi tyrosyl tRNA synthetase (TcYRS) SOP. It counts as functional. The conditions noted are these: 30 µM.
Experiment [8] deals with Chromo domain-containing protein 1 (Saccharomyces cerevisiae (strain ATCC 204508 / S288c) (Baker's yeast)) (UniProt P32657). The experiment can be described thus: ScCHD-1 Enzyme Inhibition Assay. Further: in the data most compounds retested in dose-response had high values. The experiment is classed as functional. The conditions noted are these: 30 µM.
Chain of Chromo domain-containing protein 1 (Saccharomyces cerevisiae (strain ATCC 204508 / S288c) (Baker's yeast)) (P32657 whole entry, the tested form may be a part): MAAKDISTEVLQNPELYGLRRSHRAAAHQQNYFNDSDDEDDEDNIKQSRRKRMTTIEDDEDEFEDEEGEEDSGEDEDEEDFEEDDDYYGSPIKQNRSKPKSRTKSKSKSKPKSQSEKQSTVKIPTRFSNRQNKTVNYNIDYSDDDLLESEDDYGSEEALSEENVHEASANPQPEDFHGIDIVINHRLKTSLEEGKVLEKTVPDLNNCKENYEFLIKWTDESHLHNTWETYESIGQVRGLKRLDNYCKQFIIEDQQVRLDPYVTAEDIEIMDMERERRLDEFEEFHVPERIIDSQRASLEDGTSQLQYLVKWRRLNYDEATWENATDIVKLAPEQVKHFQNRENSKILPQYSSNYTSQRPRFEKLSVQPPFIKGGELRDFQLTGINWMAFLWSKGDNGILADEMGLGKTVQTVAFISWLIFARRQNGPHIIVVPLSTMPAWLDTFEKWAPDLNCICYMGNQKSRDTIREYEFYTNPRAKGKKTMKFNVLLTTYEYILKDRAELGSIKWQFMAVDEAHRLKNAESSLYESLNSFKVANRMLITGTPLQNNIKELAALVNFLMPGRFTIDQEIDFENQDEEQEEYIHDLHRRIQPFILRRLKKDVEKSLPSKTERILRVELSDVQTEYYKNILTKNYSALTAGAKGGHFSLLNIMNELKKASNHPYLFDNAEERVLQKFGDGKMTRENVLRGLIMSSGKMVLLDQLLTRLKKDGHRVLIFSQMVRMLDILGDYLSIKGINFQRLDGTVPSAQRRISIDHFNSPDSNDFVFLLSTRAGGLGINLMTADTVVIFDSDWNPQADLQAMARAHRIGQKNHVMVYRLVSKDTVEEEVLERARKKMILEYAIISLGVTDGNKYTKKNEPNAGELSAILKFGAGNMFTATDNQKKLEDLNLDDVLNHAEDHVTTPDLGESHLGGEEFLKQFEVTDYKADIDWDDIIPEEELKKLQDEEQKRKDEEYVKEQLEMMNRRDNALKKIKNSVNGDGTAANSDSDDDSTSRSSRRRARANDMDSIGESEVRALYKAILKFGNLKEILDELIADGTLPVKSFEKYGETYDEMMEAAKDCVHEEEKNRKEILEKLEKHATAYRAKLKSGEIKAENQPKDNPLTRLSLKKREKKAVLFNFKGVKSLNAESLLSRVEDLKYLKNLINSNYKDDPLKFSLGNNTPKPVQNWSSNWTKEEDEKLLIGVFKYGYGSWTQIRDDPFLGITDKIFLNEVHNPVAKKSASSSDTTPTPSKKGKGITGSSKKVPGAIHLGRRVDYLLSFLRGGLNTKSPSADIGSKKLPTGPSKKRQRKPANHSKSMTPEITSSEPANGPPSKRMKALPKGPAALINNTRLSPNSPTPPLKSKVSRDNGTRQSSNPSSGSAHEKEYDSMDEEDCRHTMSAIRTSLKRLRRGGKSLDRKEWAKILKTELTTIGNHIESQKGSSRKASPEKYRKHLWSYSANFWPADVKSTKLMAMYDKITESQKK

Chain of Protein translocase subunit SecA (Escherichia coli (strain K12)) (P10408 whole entry): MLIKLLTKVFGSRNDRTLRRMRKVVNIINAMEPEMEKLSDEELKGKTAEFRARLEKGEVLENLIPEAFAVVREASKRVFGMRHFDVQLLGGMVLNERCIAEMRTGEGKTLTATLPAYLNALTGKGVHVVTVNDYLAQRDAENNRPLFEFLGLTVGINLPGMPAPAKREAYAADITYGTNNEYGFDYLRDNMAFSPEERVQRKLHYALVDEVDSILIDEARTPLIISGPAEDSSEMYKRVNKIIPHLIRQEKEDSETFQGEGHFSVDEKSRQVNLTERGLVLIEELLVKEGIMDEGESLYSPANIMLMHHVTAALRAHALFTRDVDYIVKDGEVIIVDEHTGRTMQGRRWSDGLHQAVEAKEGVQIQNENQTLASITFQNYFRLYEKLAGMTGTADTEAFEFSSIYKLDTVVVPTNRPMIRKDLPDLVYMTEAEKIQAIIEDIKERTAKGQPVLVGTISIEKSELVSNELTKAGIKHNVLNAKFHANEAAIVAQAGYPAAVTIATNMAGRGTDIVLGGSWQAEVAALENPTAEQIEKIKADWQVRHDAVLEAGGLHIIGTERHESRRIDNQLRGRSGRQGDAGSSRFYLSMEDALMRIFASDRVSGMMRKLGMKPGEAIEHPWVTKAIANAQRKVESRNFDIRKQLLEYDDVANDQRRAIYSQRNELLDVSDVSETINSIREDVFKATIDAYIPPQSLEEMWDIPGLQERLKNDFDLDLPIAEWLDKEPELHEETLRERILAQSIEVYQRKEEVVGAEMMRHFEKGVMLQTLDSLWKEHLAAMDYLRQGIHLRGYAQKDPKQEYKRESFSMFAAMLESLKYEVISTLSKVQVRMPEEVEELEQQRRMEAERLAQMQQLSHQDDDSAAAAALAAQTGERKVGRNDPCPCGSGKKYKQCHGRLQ

Take `O=C(NCCCn1ccnc1)N1CCCC1c1cccs1` (stereo not given): the Percent Effect is -1.21% in experiment [1]; 12.8% in experiment [2]; -12.2% in experiment [3]; 6.67% with Trypanosoma cruzi; 8.2% in [4]; 11% in experiment [5]. Further, the Percent Effect in the experiment listed under Homo sapiens is -4.65%; in [6], 7.18%; in [7], 18.1%; in [8], -5.02%.
Turning to `COc1ccccc1OCC(=O)NS(=O)(=O)c1ccc(C)s1`, the Percent Effect in experiment [1] was -1.64%; in experiment [2], 5.2%; in experiment [3] it was 0.674%; in the experiment on Trypanosoma cruzi, -0.746%; in [4] it was 7.58%; in experiment [5] it was 6.49%. The Percent Effect is 5.05% in the experiment listed under Homo sapiens, 0.98% in experiment [6], 16.5% in [7] and -3.45% in experiment [8].
`Cn1cc(C(=O)NC2CCN(Cc3ccn(C)c(=O)c3)CC2)cn1`: the Percent Effect in [1] was -0.0592%; in [2] it was -7.69%; in [3] it was -4.2%; with Trypanosoma cruzi, -1.41%; in [4], 4.51%; in experiment [5] it was 3.67%. Also, the Percent Effect in the experiment filed under Homo sapiens was 26.8%; in experiment [6] it was -1.44%; in experiment [7] it was -3.61%; in experiment [8] it was -4.65%.
Consider `COCCC(=O)N1C[C@H]2CN(Cc3cccc(C)n3)C(=O)[C@H]2C1`, for which the Percent Effect was -1.95% in experiment [1]; 3.9% in experiment [2]; -4.82% in experiment [3]; -0.563% in the experiment with Trypanosoma cruzi; 2.74% in experiment [4]; 0.0858% in experiment [5]. The Percent Effect in the experiment filed under Homo sapiens is -13.5%; in [6] it was 7.73%; in [7] it was 7.5%; in experiment [8], -4.73%.
For `COc1cccc(-c2noc(C3CCN(Cc4cn(C)nc4C)C3)n2)c1` (stereo not given), the Percent Effect is -3.83% in experiment [1]; 14.7% in [2]; 3.58% in experiment [3]; 5.72% with Trypanosoma cruzi; -1.33% in experiment [4]; 14.1% in experiment [5]. For the same compound, the Percent Effect was 31.6% in the experiment listed under Homo sapiens, 6.35% in experiment [6], 20% in experiment [7] and -24.7% in experiment [8].
In the case of `COC(=O)COc1nc(CC(C)C)c2c(c1C#N)CCCC2`, the Percent Effect in experiment [1] is -4.25%; in experiment [2], 2.7%; in [3], -5.64%; in the experiment on Trypanosoma cruzi it was -7.86%; in experiment [4] it was -5.94%; in experiment [5], 10.6%. For the same compound, the Percent Effect in the experiment listed under Homo sapiens was 38.2%; in [6] it was -2.66%; in [7], 4.88%; in [8], -4.12%.
In the case of `Cn1cc(N2CC3(COCCN(Cc4ccsc4)C3)OCC2=O)cn1` (stereo not given), the Percent Effect is -9.04% in [1]; -1.3% in experiment [2]; 10.7% in experiment [3]; -1.46% with Trypanosoma cruzi; 0.405% in experiment [4]; 2.21% in [5]. Further, the Percent Effect is 6.9% in the experiment listed under Homo sapiens, 4.74% in experiment [6], -5.13% in [7] and 2.44% in [8].
As for `CC(=O)N1CCC2(CCCN(Cc3ccc(Cl)c(C(F)(F)F)c3)C2)C1` (stereo not given), the Percent Effect was -6.95% in experiment [1]; 3.9% in experiment [2]; -5.84% in experiment [3]; 1.07% in the experiment on Trypanosoma cruzi; -1.22% in [4]; 1.15% in [5]. In addition, the Percent Effect is -5.5% in the experiment filed under Homo sapiens, -8.95% in [6], 10.3% in experiment [7] and 0.22% in [8].
As to `O=C(NCc1ccccc1-n1cccn1)N1CCN2CCCCC2C1` (stereo not given), the Percent Effect was -4.48% in experiment [1]; 0% in experiment [2]; 9.91% in experiment [3]; 0.803% with Trypanosoma cruzi; 2.22% in experiment [4]; 1.78% in experiment [5]. The Percent Effect in the experiment filed under Homo sapiens is -2.71%; in experiment [6], 2.63%; in experiment [7], 10.3%; in [8], -8%.
For the compound `c1cnn(CCNCc2csc(-c3ccsc3)n2)c1`, the Percent Effect was -6.54% in experiment [1]; -12.8% in experiment [2]; -10.8% in experiment [3]; -5.92% with Trypanosoma cruzi; -1.23% in [4]; 20.6% in experiment [5]. The Percent Effect in the experiment filed under Homo sapiens is 24.6%; in experiment [6], -6.22%; in experiment [7], -1.21%; in [8], 0.287%.
`Cc1cccc(CN2CCc3nnc(CN4CCCC4=O)n3CC2)n1`: the Percent Effect was -3.64% in [1]; 14.3% in experiment [2]; 1.97% in [3]; -2.06% in the experiment on Trypanosoma cruzi; -2.28% in [4]; 8.67% in experiment [5]. Further, the Percent Effect was 9.65% in the experiment filed under Homo sapiens, 4.83% in experiment [6], 10% in [7] and -8.05% in experiment [8].
